In PubChem BioAssay AID488969 (Vanderbilt High Throughput Screening Facility, 2010):
Over roughly 110,000 compounds, “z-score” has its median near -0.1; the highest 2% begin near 2. This excerpt belongs to a sample that is enriched for the highest values. The source made the active and inactive calls.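 How the source made its calls: active means z-score in the third read window above 3 or below -3; inactive means the rest.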

biological target: Metabotropic glutamate receptor 8 (Rattus norvegicus) (UniProt P70579); test: rat mGluR8 modulators via GIRK flux, primary screen, cell-based, thallium flux, HTS (AID 488969); settings: HEK293 rat mGluR8, GIRK (G protein-gated inwardly rectifying potassium channel) thallium flux, FluoZin2; at 10 µM; stronger effect = higher value; submaximal glutamate (EC20) added with thallium
Sequence (P70579 whole entry, looked up): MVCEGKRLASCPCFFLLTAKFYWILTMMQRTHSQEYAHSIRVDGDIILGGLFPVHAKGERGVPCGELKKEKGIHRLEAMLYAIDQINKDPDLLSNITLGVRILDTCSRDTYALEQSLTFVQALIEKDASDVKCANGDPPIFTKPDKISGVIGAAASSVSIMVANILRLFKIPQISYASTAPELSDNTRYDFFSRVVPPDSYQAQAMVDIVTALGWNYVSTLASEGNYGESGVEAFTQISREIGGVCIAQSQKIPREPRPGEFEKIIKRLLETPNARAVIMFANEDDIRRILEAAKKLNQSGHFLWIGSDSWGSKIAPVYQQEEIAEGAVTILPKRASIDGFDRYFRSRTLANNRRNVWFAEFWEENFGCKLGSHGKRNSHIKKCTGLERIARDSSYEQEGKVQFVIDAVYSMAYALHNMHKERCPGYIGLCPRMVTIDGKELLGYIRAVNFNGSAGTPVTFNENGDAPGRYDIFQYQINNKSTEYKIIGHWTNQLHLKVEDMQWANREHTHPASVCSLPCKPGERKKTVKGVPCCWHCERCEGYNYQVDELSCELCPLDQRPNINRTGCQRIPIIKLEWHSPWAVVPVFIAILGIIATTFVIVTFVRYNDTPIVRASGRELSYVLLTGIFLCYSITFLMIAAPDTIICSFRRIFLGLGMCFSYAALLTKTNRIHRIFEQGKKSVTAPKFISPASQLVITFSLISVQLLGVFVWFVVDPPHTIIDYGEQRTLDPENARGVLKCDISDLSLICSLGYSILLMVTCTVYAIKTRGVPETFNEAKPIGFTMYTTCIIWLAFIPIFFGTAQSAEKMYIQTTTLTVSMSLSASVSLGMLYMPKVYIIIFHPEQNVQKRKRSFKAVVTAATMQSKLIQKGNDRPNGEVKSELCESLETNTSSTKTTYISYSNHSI

| Compound | z-score |
| --- | --- |
| CC1CCCCN1CCn1c(=S)[nH]c2ncccc2c1=O (configuration not stated) | 1.22 |
| CCCCN=Cc1sc2ccc(OCC)cc2c1O | -0.188 |
| COc1ccc(S(=O)(=O)NC(C)C(=O)O)cc1 (configuration not stated) | -0.408 |
| Cc1ccc(C(=O)NNC(=S)NC(=O)COc2ccccc2)cc1 | 6.25 (active) |
| Cc1cccc(NC(=O)CN(c2ccc(C(C)C)cc2)S(=O)(=O)c2c(C)nn(C)c2C)n1 | 2.21 |
| CCOC(=O)c1ccc(NC(=O)c2cc(OC)c(OC)c(OC)c2Br)cc1 | 0.551 |
| Cc1ccccc1NC(=S)/C(=C(\[O-])c1ccc(C)c([N+](=O)[O-])c1)[n+]1ccccc1 | 0.013 |
| COC(=O)c1ccc2nc(Nc3nc4c(F)cc(F)cc4s3)sc2c1 | 1.56 |
| COCCNS(=O)(=O)c1ccc(-c2ccc(C)cc2)cc1 | -0.0903 |
| O=C(NC(=S)Nc1ccc(Cl)cn1)c1cccs1 | 10.3 (active) |
| CCOc1ccccc1CNC(=O)CCNC(=O)Cn1ccc2ccccc2c1=O | 0.269 |
| COc1ccc(OCC(=O)N/N=C(\C)c2ccc(-n3ccnc3)cc2)cc1 | -0.334 |
| O=C(C1CCCN(S(=O)(=O)c2cccc3cccnc23)C1)N1CCc2ccccc21 (configuration not stated) | -1.2 |
| Fc1ccc(-c2cc(-c3nnc4n3CCCCC4)c3ccccc3n2)cc1 | -0.316 |
| CCOC(=O)c1ccc(NC(=S)NC2CCCC2)cc1 | 2.61 |
| CCOc1ccc(C(=O)NCCc2ccccc2)cc1 | 0.0133 |
| CCOc1cc(C)c(S(=O)(=O)Nc2ccc(F)cc2)cc1C | 0.564 |
| COCCSc1nnc(NC(=O)Cc2cccs2)s1 | 0.124 |
| COc1ncnc2c1sc1nc(-c3ccccc3)c3c(c12)CCCC3 | -0.0945 |

| Compound | z-score |
| --- | --- |
| O=C(Nc1ncc(C(F)(F)F)cc1Cl)C1COc2ccccc2O1 (configuration not stated) | -0.304 |
| O=C(NC(=S)N1CCN(c2ccc(Cl)cc2[N+](=O)[O-])CC1)c1cccs1 | 9.46 (active) |
| O=C1Nc2ccccc2C12OCC1(CO2)COC2(OC1)C(=O)Nc1ccccc12 (configuration not stated) | 3.45 (active) |
| CCOC(=O)Nc1cc(C)ccc1OC | 0.0736 |
| Cc1c(C2Nc3ccccc3NC3=C2C(=O)CC(C)(C)C3)cnn1C (configuration not stated) | 4.64 (active) |
| O=C(Nc1ccccc1N1CCCCC1)c1ccco1 | -0.657 |
| CC(=O)c1cc2c(cc1NC(=O)CN1CCCCC1C)OCO2 (configuration not stated) | -0.0192 |
| CCCC(=O)Nc1nc2ccc3nc(C)sc3c2s1 | -0.507 |
| Cc1ccc(-n2c(=S)[nH]c3c(oc4ccccc43)c2=O)cc1 | 0.618 |
| O=C(CN1CCCCC1)Nc1ccc(S(=O)(=O)N2CCOCC2)cc1 | -0.0871 |
| Cc1ccc(/C=N/n2c(-c3cccnc3)n[nH]c2=S)s1 | -0.311 |
| CCSc1nnc(NC(=O)c2ccc3ccccc3n2)s1 | 11.8 (active) |
| Cc1ccc(-n2c(N)c(C(=O)NCc3cccnc3)sc2=S)cc1 | 0.285 |
| COC(=O)c1sccc1NC(=O)CSc1ccccc1NS(=O)(=O)c1ccc(F)cc1 | 0.941 |
| Cc1cccc(Sc2ccc([N+](=O)[O-])cn2)c1 | -1.63 |
| CCSc1nnc(NC(=O)C2(C)Cc3ccccc3C(=O)O2)s1 (configuration not stated) | -0.0977 |
| O=C(NC(=S)N1CCN(Cc2ccc3c(c2)OCO3)CC1)c1cccc(Br)c1 | 9.35 (active) |
| O=C(CCCc1nc(-c2ccc(Cl)cc2)no1)N1CCOCC1 | 3.9 (active) |
| CC(C)[C@H](NC(=O)c1ccccc1)C(=O)N1CCc2ccccc21 | -0.0295 |

| Compound | z-score |
| --- | --- |
| COc1cccc(Nc2nc(NCCO)c3ccccc3n2)c1 | -0.496 |
| O=C(C(Cc1ccccc1)N1C(=O)C2C3C=CC(C3)C2C1=O)N1CCCCC1 (configuration not stated) | -0.174 |
| O=C(/C=C/c1ccccc1)/C=C/c1ccccc1 | -0.389 |
| Cc1ccc(NC(=O)CSc2nnc(CCNC(=O)OC(C)(C)C)o2)c(C)c1 | 2.11 |
| CC(C)n1c(O)c(N=Nc2ccc(Cl)nn2)c2ccccc21 | 3.42 (active) |
| Cc1cccc(C(=O)N2c3ccccc3C(=O)OC2c2ccc3c(c2)OCO3)c1 (configuration not stated) | -0.842 |
| Cc1ccc(NC(=O)C2CC(=O)OC23CCOC(C)(C)C3)cc1 (configuration not stated) | -0.427 |
| COc1ccc(NC(=O)c2cccs2)cc1 | 0.303 |
| Cc1oc2c(C)c3oc(=O)c4c(c3cc2c1C)CCC4 | -0.532 |
| CC1CCCCC1NC(=S)Nc1ccc(SC(F)F)cc1 (configuration not stated) | 5.08 (active) |
| CCOC(=O)c1ccc(NS(=O)(=O)c2ccc(SC)cc2)cc1 | -0.12 |
| COc1ccc(N(CC(=O)NCCC2=CCCCC2)S(C)(=O)=O)cc1OC | 0.274 |
| Fc1ccc(CNC(=S)Nc2cccc(Cl)c2)cc1 | 5.18 (active) |
| Cc1cccc(C)c1NC1=NC(=S)N(c2ccc(N(C)C)cc2)C1(C)C | 1.87 |
| Cc1ccc2c(c1)C(c1ccccc1)N(C(=O)C(C)C)CC(=O)N2 (configuration not stated) | -0.0998 |
| Cc1ccc2c(CC(=O)NNC(=O)c3ccccc3)coc2c1 | -0.29 |
| CCOC(=O)C1=c2s/c(=C\c3cccnc3)c(=O)n2C(N)=C(C(=O)OC)C1c1cccnc1 (configuration not stated) | 0.984 |
| C=CCNC(=S)NC1CC(C)(C)NC(C)(C)C1 | 0.609 |
| O=C(O)C1CCN(C(=O)c2ccc(Cl)cc2)CC1 | 0.000989 |
